Reference: PMC4336329 (PLoS ONE, 2015)
The whole screen tested about 310,000 compounds, of which about 14,000 (4.5%) showed an effect of 50% or more. The effect is printed as a negative number. Many of the other results were omitted from the sample, so strong results are more common in it than they were.

Each compound was assayed against human ether-à-go-go-related gene (hERG) potassium channel (human, UniProt Q12809) (assay: primary screen, population patch clamp on CHO cells stably expressing hERG; higher = less effect of the substance).
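Further: peak tail current of the secondary pulse compared with the same well before compound.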

Sequence of human ether-à-go-go-related gene (hERG) potassium channel (Q12809 whole entry, looked up): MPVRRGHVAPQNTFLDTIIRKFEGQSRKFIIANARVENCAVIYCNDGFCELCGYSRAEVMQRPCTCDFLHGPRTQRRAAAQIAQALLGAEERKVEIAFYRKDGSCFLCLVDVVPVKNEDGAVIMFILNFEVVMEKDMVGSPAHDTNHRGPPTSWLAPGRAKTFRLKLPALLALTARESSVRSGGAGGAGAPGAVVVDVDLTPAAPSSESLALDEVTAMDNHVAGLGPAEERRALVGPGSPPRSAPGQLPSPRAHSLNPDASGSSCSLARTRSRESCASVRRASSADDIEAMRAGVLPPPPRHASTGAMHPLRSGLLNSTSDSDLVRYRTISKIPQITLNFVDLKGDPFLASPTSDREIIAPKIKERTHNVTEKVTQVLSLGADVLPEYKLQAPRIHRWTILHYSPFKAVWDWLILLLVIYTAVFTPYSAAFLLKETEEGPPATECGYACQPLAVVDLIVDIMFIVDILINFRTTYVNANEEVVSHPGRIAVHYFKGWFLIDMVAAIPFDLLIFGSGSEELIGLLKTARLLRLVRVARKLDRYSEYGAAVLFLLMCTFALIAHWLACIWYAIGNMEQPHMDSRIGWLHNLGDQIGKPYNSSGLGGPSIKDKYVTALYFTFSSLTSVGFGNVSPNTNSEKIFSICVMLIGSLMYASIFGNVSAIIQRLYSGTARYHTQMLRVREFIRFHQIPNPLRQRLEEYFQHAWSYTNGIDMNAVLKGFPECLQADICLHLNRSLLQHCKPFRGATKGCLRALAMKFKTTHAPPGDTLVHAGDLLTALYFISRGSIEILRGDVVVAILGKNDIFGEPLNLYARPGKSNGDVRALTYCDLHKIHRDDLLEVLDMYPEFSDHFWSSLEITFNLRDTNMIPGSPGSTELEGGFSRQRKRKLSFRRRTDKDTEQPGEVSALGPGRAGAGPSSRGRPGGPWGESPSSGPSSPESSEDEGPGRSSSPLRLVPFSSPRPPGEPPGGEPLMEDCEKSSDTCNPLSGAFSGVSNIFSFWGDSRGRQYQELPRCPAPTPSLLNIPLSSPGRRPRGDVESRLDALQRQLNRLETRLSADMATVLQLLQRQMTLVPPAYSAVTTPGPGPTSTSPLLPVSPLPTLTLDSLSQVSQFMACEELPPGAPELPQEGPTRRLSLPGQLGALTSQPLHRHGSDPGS

Question: With `O=C(NCC1CCCO1)/C(=C\c1cccc([N+](=O)[O-])c1)NC(=O)c1ccccc1` (centres unmarked) as the compound, how does the “hERG current change (%, negative = inhibition) at 10uM” value read?
Answer: -33%

Question: How did the “hERG current change (%, negative = inhibition) at 10uM” value turn out when `Clc1ccccc1OCCCCN1CCCC1` was run?
Answer: -29.6%

Question: Which “hERG current change (%, negative = inhibition) at 10uM” value does the source give for `O=C(COC(=O)c1ncc(Cl)c(Cl)c1Cl)NC(=O)c1ccccc1` here?
Answer: 14.9%

Question: With `CCCNC(=O)c1cccc(Cn2nc(C)c(Br)c2C)c1` as the compound, how does the “hERG current change (%, negative = inhibition) at 10uM” value read?
Answer: -6.12%

Question: For `COc1cc(/C=N/NC(=O)c2cc(-c3ccccc3)nc3ccccc23)ccc1O`, which “hERG current change (%, negative = inhibition) at 10uM” value is on record?
Answer: 6.54%

Question: How did the “hERG current change (%, negative = inhibition) at 10uM” value turn out when `CCOC(=O)C1CCN(C(=O)COc2ccc(N(C)S(=O)(=O)c3ccc(OCC)cc3)cc2)CC1` was run?
Answer: -4.08%

Question: How did the “hERG current change (%, negative = inhibition) at 10uM” value turn out when `COc1ccc(C(=O)NCCCc2nc3ccccc3n2Cc2ccccc2C)cc1OC` was run?
Answer: -55.4%

Question: `COc1ccc(C(=O)Nc2ccnn2C2CCN(Cc3cnn(C)c3)CC2)cc1` was tested. Which “hERG current change (%, negative = inhibition) at 10uM” value did it give?
Answer: 6.81%

Question: Which “hERG current change (%, negative = inhibition) at 10uM” value does the source give for `COc1ccc(CCNCC(O)COc2cccc(C(C)=O)c2)cc1OC.O=C(O)C(=O)O` (centres unmarked) here?
Answer: -0.028%

Question: With `O=C(NC1CC(=O)N(c2ccc(Cl)cc2)C1)C1CC1` (centres unmarked) as the compound, how does the “hERG current change (%, negative = inhibition) at 10uM” value read?
Answer: -18.2%

Question: Which “hERG current change (%, negative = inhibition) at 10uM” value does the source give for `Cc1ccc(S(=O)(=O)NCC(c2cccnc2)N2CCOCC2)cc1` (centres unmarked) here?
Answer: 5.12%

Question: Which “hERG current change (%, negative = inhibition) at 10uM” value does the source give for `Cc1sc2nc(CN3CCOCC3)nc(N3CCOCC3)c2c1C.O=C(O)C(=O)O` here?
Answer: -10.8%

Question: Which “hERG current change (%, negative = inhibition) at 10uM” value does the source give for `CCCn1nnnc1NC(=O)COc1ccc(CC)cc1` here?
Answer: -3.02%

Question: `CCC(C(=O)NCCN1CCOCC1)n1c2ccccc2c2nc(=O)cc(C)n21` (centres unmarked) was tested. Which “hERG current change (%, negative = inhibition) at 10uM” value did it give?
Answer: 23.1%

Question: How did the “hERG current change (%, negative = inhibition) at 10uM” value turn out when `CN1CCN(C(=O)CCN2C(=O)c3ccccc3C2=O)CC1` was run?
Answer: 14.7%

Question: `COc1ccc(NC(=O)CN2CCCC2)cc1` was tested. Which “hERG current change (%, negative = inhibition) at 10uM” value did it give?
Answer: 15.7%

Question: With `Cc1ccc(C)c(N2CCN(C(=O)Cn3cccc3)CC2)c1` as the compound, how does the “hERG current change (%, negative = inhibition) at 10uM” value read?
Answer: -19%

Question: How did the “hERG current change (%, negative = inhibition) at 10uM” value turn out when `O=C(Nc1cccc(-c2ccc(F)cc2)c1)C1CCCN(Cc2cccnc2)C1` (centres unmarked) was run?
Answer: -60.2%

Question: For `CC(=O)NC1(c2cccc(F)c2)CCN(C(=O)Nc2ccc(C#N)cc2)CC1`, which “hERG current change (%, negative = inhibition) at 10uM” value is on record?
Answer: -13.8%

Question: How did the “hERG current change (%, negative = inhibition) at 10uM” value turn out when `O=C(c1cc([N+](=O)[O-])ccc1Cl)N1CCN(c2ccc([N+](=O)[O-])cc2)CC1` was run?
Answer: -73.6%

Question: How did the “hERG current change (%, negative = inhibition) at 10uM” value turn out when `O=C(C1CCCN(S(=O)(=O)c2cccc3cccnc23)C1)N1CCN(c2ccccc2F)CC1` (centres unmarked) was run?
Answer: -75.5%

Question: For `CN(Cc1ccccc1F)C(=O)c1ccc(NS(=O)(=O)c2ccc3[nH]c(=O)[nH]c3c2)cc1`, which “hERG current change (%, negative = inhibition) at 10uM” value is on record?
Answer: 6.14%

Question: Which “hERG current change (%, negative = inhibition) at 10uM” value does the source give for `CSc1ccccc1C(=O)N1CCOCC1` here?
Answer: 20%

Question: Which “hERG current change (%, negative = inhibition) at 10uM” value does the source give for `CCOC(=O)CCSc1nc2c(c(C(F)(F)F)c1C#N)CCC2` here?
Answer: 3.58%

Question: How did the “hERG current change (%, negative = inhibition) at 10uM” value turn out when `CC12CCC3c4ccc(O)cc4CCC3C1CC(O)C2O` (centres unmarked) was run?
Answer: 19.5%

Question: For `COc1cccc(OCc2cc(C(=O)N3CCN(C)C(c4ccccc4)C3)no2)c1` (centres unmarked), which “hERG current change (%, negative = inhibition) at 10uM” value is on record?
Answer: -6.09%

Question: How did the “hERG current change (%, negative = inhibition) at 10uM” value turn out when `O=C(CN1C(=O)C2CC=CCC2C1=O)Nc1ccc(OC(F)(F)F)cc1` (centres unmarked) was run?
Answer: -14.2%

Question: How did the “hERG current change (%, negative = inhibition) at 10uM” value turn out when `CN1CCN(CCOc2ccc(Cc3ccccc3)cc2)CC1.Cl` was run?
Answer: -23.4%

Question: With `CCOC(=O)Cn1cc(C#N)c2ccccc21` as the compound, how does the “hERG current change (%, negative = inhibition) at 10uM” value read?
Answer: 15.1%

Question: How did the “hERG current change (%, negative = inhibition) at 10uM” value turn out when `Cn1c(SCC(=O)Nc2ccc3nc(SCC(=O)NC4CC4)sc3c2)nnc1-c1ccccc1` was run?
Answer: -5.5%

Question: `COc1ccc(Cl)cc1C(=O)CSc1nnnn1C1CCCC1` was tested. Which “hERG current change (%, negative = inhibition) at 10uM” value did it give?
Answer: -6.05%

Question: For `CCN(CCN1CCCC1)C(=O)c1cc(COc2ccccc2SC)on1`, which “hERG current change (%, negative = inhibition) at 10uM” value is on record?
Answer: -32.1%

Question: For `CC(O)C(=O)O.Cc1ccc(CN(CC(O)COc2cccc3[nH]cc(C)c23)C(C)(C)C)cc1` (centres unmarked), which “hERG current change (%, negative = inhibition) at 10uM” value is on record?
Answer: -60.8%

Question: Which “hERG current change (%, negative = inhibition) at 10uM” value does the source give for `CCCN(CCC)CCN1C(=O)C2C(C(=O)Nc3ccc(C)cc3)C3C=CC2(O3)C1C(=O)NC1CCCCC1` (centres unmarked) here?
Answer: -30.2%

Question: Which “hERG current change (%, negative = inhibition) at 10uM” value does the source give for `CCOC(=O)C1(CCCc2ccccc2)CCN(C(=O)CSC)CC1` here?
Answer: -24.1%

Question: Which “hERG current change (%, negative = inhibition) at 10uM” value does the source give for `Cc1nn(-c2ccccc2)c(N)c1-c1ccccc1` here?
Answer: 5.13%

Question: With `COc1ccccc1C(=O)NCC(=O)OCC(=O)c1ccc2c(c1)-c1ccccc1C2` as the compound, how does the “hERG current change (%, negative = inhibition) at 10uM” value read?
Answer: -0.208%

Question: For `CCc1cc(C(=O)Cc2ccc(F)cc2)c(O)cc1O`, which “hERG current change (%, negative = inhibition) at 10uM” value is on record?
Answer: -12.7%

Question: `CCN1CCN(c2ccc(NC(C)=O)cc2Cl)CC1` was tested. Which “hERG current change (%, negative = inhibition) at 10uM” value did it give?
Answer: -1.19%

Question: With `Cc1ccc(C(=O)N/C(N)=N/c2nc3ccccc3o2)cc1` as the compound, how does the “hERG current change (%, negative = inhibition) at 10uM” value read?
Answer: -2.82%

Question: With `O=C(COc1ccc(/C=N/NC(=O)c2ccccc2O)cc1)Nc1ccc([N+](=O)[O-])cc1` as the compound, how does the “hERG current change (%, negative = inhibition) at 10uM” value read?
Answer: 13.7%

Question: For `Cc1cc([N+](=O)[O-])ccc1NC(=O)c1sc2ncn(CC(=O)N3CCOCC3)c(=O)c2c1C`, which “hERG current change (%, negative = inhibition) at 10uM” value is on record?
Answer: -0.176%

Question: For `CN(Cc1ccc(F)cc1)C(=O)c1cccc(S(=O)(=O)N2CCN(c3ccccc3)CC2)c1`, which “hERG current change (%, negative = inhibition) at 10uM” value is on record?
Answer: -19.9%

Question: How did the “hERG current change (%, negative = inhibition) at 10uM” value turn out when `COc1ccc(C(=O)N/C(=C/c2cccs2)C(=O)NCCCn2ccnc2)cc1OC` was run?
Answer: -7.14%

Question: With `CC(C)CN1CCN(Cc2cc(F)ccc2-n2cccn2)CC1CCO` (centres unmarked) as the compound, how does the “hERG current change (%, negative = inhibition) at 10uM” value read?
Answer: -6.87%

Question: For `O=C(NC1CCc2ccccc21)c1cc(COc2ccc(F)cc2F)on1` (centres unmarked), which “hERG current change (%, negative = inhibition) at 10uM” value is on record?
Answer: 16.5%

Question: How did the “hERG current change (%, negative = inhibition) at 10uM” value turn out when `CC(C)n1c(N2CCN(C(=O)c3cccs3)CC2)nc2ccccc21` was run?
Answer: -49.2%

Question: For `CN(C)CCNC(C(=O)Nc1cc(Cl)cc(Cl)c1)c1ccccc1` (centres unmarked), which “hERG current change (%, negative = inhibition) at 10uM” value is on record?
Answer: -45.6%

Question: How did the “hERG current change (%, negative = inhibition) at 10uM” value turn out when `COc1ccccc1C1CC(c2cccs2)=Nc2ccccc2S1` (centres unmarked) was run?
Answer: 14.4%

Question: Which “hERG current change (%, negative = inhibition) at 10uM” value does the source give for `COc1ccc(C)cc1NC(=O)CSc1nnc(COc2ccccc2)n1Cc1ccco1` here?
Answer: -9.46%

Question: For `O=C(C1CCN(C2CCN(C/C(Cl)=C/c3ccccc3)CC2)CC1)N1CCOCC1`, which “hERG current change (%, negative = inhibition) at 10uM” value is on record?
Answer: -64.1%

Question: `COc1cc2c(cc1OC)C(C)N(C(=O)C(NC(=O)c1ccccc1)C(C)C)CC2` (centres unmarked) was tested. Which “hERG current change (%, negative = inhibition) at 10uM” value did it give?
Answer: 7.1%

Question: For `Cc1ccc(S(=O)(=O)Cn2nnnc2C(C(C)C)N2CCC(C(N)=O)CC2)cc1` (centres unmarked), which “hERG current change (%, negative = inhibition) at 10uM” value is on record?
Answer: 19%

Question: How did the “hERG current change (%, negative = inhibition) at 10uM” value turn out when `Cc1cccn2c(=O)c3cc(C(=O)NC4CCCC4)c(=N)n(CC4CCCO4)c3nc12` (centres unmarked) was run?
Answer: -74.4%

Question: With `O=C(NC1CCS(=O)(=O)C1)/C(=C\c1ccc(F)cc1)NC(=O)c1ccccc1` (centres unmarked) as the compound, how does the “hERG current change (%, negative = inhibition) at 10uM” value read?
Answer: -34.7%

Question: With `O=C(CN1CCN(c2ccc([N+](=O)[O-])cc2)CC1)Nc1nccs1` as the compound, how does the “hERG current change (%, negative = inhibition) at 10uM” value read?
Answer: -65.6%
